# Data: PubChem BioAssay (NCI)
# This is part of a sample that, as a whole, favours compounds with a hit. Of some 83,000 tested, about 20% had one in any assay.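 Negative percent growth values reflect cell death: -40 means 40% of the cells present at the start died, and -100 means all died.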 A number with no mark means an inactive call. Active and inactive are the calls of the source. How the source made its calls: active means growth percent below 10; inactive means the rest.
# Legend:
# Test in all cases: NCI-60 one-dose screen, 48 h (100 = growth as untreated, 0 = no growth, -100 = all killed)
# SR leukemia = conditions: 10 µM unless noted
# RPMI-8226 leukemia = conditions: 10 µM unless noted
# OVCAR-8 ovarian = conditions: 10 µM unless noted
# OVCAR-5 ovarian = conditions: 10 µM unless noted
# OVCAR-4 ovarian = conditions: 10 µM unless noted
# SK-OV-3 ovarian = conditions: 10 µM unless noted
# IGROV1 ovarian = conditions: 10 µM unless noted
# OVCAR-3 ovarian = conditions: 10 µM unless noted
# NCI/ADR-RES ovarian = conditions: 10 µM unless noted
# T-47D breast = conditions: 10 µM unless noted
# BT-549 breast = conditions: 10 µM unless noted
# MDA-MB-435 melanoma = conditions: 10 µM unless noted
# SW-620 colon = conditions: 10 µM unless noted
# MCF7 breast = conditions: 10 µM unless noted
# HCT-116 colon = conditions: 10 µM unless noted
# HCC-2998 colon = conditions: 10 µM
# KM12 colon = conditions: 10 µM unless noted
SMILES,growth (SR leukemia),growth (RPMI-8226 leukemia),growth (OVCAR-8 ovarian),growth (OVCAR-5 ovarian),growth (OVCAR-4 ovarian),growth (SK-OV-3 ovarian),growth (IGROV1 ovarian),growth (OVCAR-3 ovarian),growth (NCI/ADR-RES ovarian),growth (T-47D breast),growth (BT-549 breast),growth (MDA-MB-435 melanoma),growth (SW-620 colon),growth (MCF7 breast),growth (HCT-116 colon),growth (HCC-2998 colon),growth (KM12 colon)
O=C(NOCCO)c1cc(CN2OCCCC2=O)c(F)c(F)c1Nc1ccc(I)cc1F,65.6%,78.8%,52.1%,20.2%,64.5%,52.3%,21.2%,103%,58.1%,67.6%,80.5%,36.9%,24.1%,88.7%,13.9%,-18.6% (active),26.6%
Cn1cnc2c(F)c(Nc3ccc(Br)cc3Cl)c(C(=O)NOCCO)cc21,75%,69.9%,66.4%,7.92% (active),65.5%,51.5%,25.3%,106%,68.6%,70%,78.5%,33.3%,24.2%,96%,17.6%,-10.2% (active),28.6%
COc1ccc(Cl)c(Nc2nc3ccccc3nc2NS(=O)(=O)c2cccc(NC(=O)C(C)(C)N)c2)c1,54.9%,51.5%,53.3%,45.7%,68%,4.52% (active),-16.9% (active),36.9%,52.6%,-19.8% (active),28%,53.5%,65.7%,20.3%,47%,54.8%,53.1%
Cn1ccnc1C(=O)/C=C/c1ccc(CC(=O)Nc2ccc(C(F)(F)F)cc2)cc1,1.17% (active),3.07% (active),-25.8% (active),22.9%,43.1%,53.5%,9.94% (active),9.48% (active),6.64% (active),3.52% (active),3.71% (active),30.6%,7.25% (active),8.41% (active),6.67% (active),0.221% (active),4.24% (active)
Cc1ncc(-c2ccnc(Nc3ccc(S(C)(=O)=O)cc3)n2)n1C(C)C,-18.3% (active),-0.427% (active),6.22% (active),-0.123% (active),3.33% (active),11.6%,-10.8% (active),8.42% (active),1.79% (active),-12.3% (active),-11.4% (active),-45.2% (active),0.356% (active),2.6% (active),-0.0408% (active),-15.6% (active),-68.7% (active)
Cc1ccc(NC(=O)c2ccc(CN3CC[C@H](N(C)C)C3)c(C(F)(F)F)c2)cc1Nc1nccc(-c2cncnc2)n1,-7.54% (active),-9.27% (active),3.4% (active),15.3%,-4.76% (active),38.6%,0.261% (active),-6.36% (active),24.9%,-58.9% (active),35.9%,-18.3% (active),8.15% (active),7.04% (active),-17.4% (active),-22.7% (active),10.4%
CNC(=O)c1cc(Oc2ccc(NC(=O)Nc3ccc(Cl)c(C(F)(F)F)c3)c(F)c2)ccn1,-32.6% (active),-34% (active),-1.84% (active),3.12% (active),8.63% (active),-16.7% (active),-20.8% (active),0.719% (active),-14.3% (active),-34.5% (active),-31.3% (active),-57% (active),-8.01% (active),-26.6% (active),-37.3% (active),-80.8% (active),-32.3% (active)
COc1cc2c(cc1OCCCN1Cc3ccc(OCCCCC(=O)N4CCC(CCN5CCCC5)CC4)cc3C1)N=C(N)C21CCCC1,1.87% (active),62.6%,97.9%,102%,77%,71.7%,83%,99.2%,107%,56.2%,63.4%,81.5%,66.4%,58.5%,68.1%,101%,78.5%
C=CCn1c(=O)c2cnc(Nc3ccc(N4CCN(C)CC4)cc3)nc2n1-c1cccc(C(C)(C)O)n1,4.58% (active),10.1%,8.75% (active),25.1%,20.2%,-1.76% (active),3.06% (active),-8.58% (active),25.1%,36.4%,1.3% (active),-61.7% (active),14.6%,15.7%,2.48% (active),9.01% (active),0.327% (active)
O=C(NC[C@H](O)CO)c1ccncc1Nc1ccc(I)cc1F,57.2%,74.6%,66.9%,7.42% (active),41.4%,33.8%,16.3%,83.7%,58.7%,47.7%,88%,35.2%,17.4%,49.1%,9.79% (active),2.1% (active),16.6%
CC[C@H](Nc1ncnc2nc[nH]c12)c1nc2cccc(F)c2c(=O)n1-c1ccccc1,72.8%,78.9%,60.6%,61.8%,95.7%,-4.44% (active),8.8% (active),48.7%,83%,-4.25% (active),40.2%,82.6%,78.3%,54.4%,65.5%,85.9%,84.6%
C=CCN(/C=C1/C(=O)O[C@H](COC)[C@@]2(C)C1=C(O)C(=O)C1=C2[C@H](OC(C)=O)C[C@]2(C)C(=O)CC[C@@H]12)CC=C,0.113% (active),35.2%,29.4%,20.5%,30.6%,-19.6% (active),-1.93% (active),21%,35.4%,-10.6% (active),-7.68% (active),21.4%,39.8%,11.8%,14.6%,-20.4% (active),22.4%
Cn1ccnc1C(=O)/C=C/c1ccc(CC(=O)Nc2ccc(S(F)(F)(F)(F)F)cc2)cc1,0.968% (active),-18.8% (active),-14.1% (active),-38.1% (active),17.5%,18.4%,-17.5% (active),6.7% (active),7.59% (active),-7.73% (active),-50.6% (active),15.1%,3.88% (active),10.2%,-63.5% (active),-65.1% (active),-56.9% (active)
O=C(Nc1nc2cccc(-c3ccc(CN4CCS(=O)(=O)CC4)cc3)n2n1)C1CC1,45.4%,62.5%,58.1%,75.3%,78.4%,58.4%,65%,57.5%,90.3%,80.4%,53.6%,91.3%,30.1%,16.7%,44.3%,79.2%,31.7%
O=c1sn(-c2cccc3ccccc23)c(=O)n1Cc1ccccc1,38.7%,76.8%,94.4%,112%,107%,83%,98.2%,99.4%,107%,91.5%,110%,104%,110%,103%,88.1%,110%,104%
Cc1cccc(C)c1N1C(c2ccccc2)=NNC12C=CC(=O)c1c(O)cccc12 (stereo unspecified),56.9%,75.6%,69.6%,90.8%,70.5%,86%,83.3%,51.7%,70.3%,96.2%,44.7%,-90.1% (active),103%,78.7%,45.3%,98.5%,75.9%
CN1CCN(c2ccc(OC(F)(F)F)c(Nc3ncc4c(n3)-c3c(c(C(N)=O)nn3CCO)CC4)c2)CC1,4.81% (active),32.7%,9.62% (active),19.9%,71.5%,-3.27% (active),25.1%,41%,12.9%,43.9%,27.8%,-50.5% (active),9.76% (active),22.1%,9.89% (active),17%,9.34% (active)
CN(C)C[C@@H]1CCn2cc(c3ccccc32)C2=C(C(=O)NC2=O)c2cn(c3ccccc23)CCO1,-11.8% (active),-18.8% (active),-0.0404% (active),-7.31% (active),-45.9% (active),6.11% (active),-13.1% (active),1.36% (active),6.82% (active),21.2%,-3.62% (active),20.2%,-57.6% (active),-58.8% (active),-69.4% (active),22%,3.55% (active)
